L3MBTL1 block = L3MBTL1 (human) inhibition. Q9Y468. AlphaScreen L3MBTL1–H3K9me1 peptide binding. Potency, µM (titrated, usually from 57.1 µM), for inactives: top-dose activity, negative = inhibition, hits mostly inhibitors. 230,000 tested, 0.66% active; further: potency means the concentration at half of the fitted maximal effect; on the % scale 0 is the no-effect control and ±100 the full control effect; nearly all actives have a fitted effect of over 60% in size
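L3MBTL1 (50 nM) pre-complexed 30 min with biotinylated H3(1-15)K9me1 peptide (75 nM), then compounds added for 30 min at room temperature; AlphaScreen streptavidin donor/nickel chelate acceptor beads (10 ug/mL final) read after 30 min dark incubation.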
HP1b chromo inh = blocks HP1-beta chromodomain binding to methylated histone tails; Potency, µM (top dose mostly 114 µM), for the others: at the top dose activity change, negative = inhibition, most hits filed as inhibitors; AlphaScreen HP1-beta / biotin-H3K9me3 peptide binding; P83916; 390,000 tested, 0.56% active; AID 540317; further: potency means the concentration at half of the fitted maximal effect; nearly all actives have a fitted effect of over 70% in size
Target sequence (P83916 whole entry, looked up): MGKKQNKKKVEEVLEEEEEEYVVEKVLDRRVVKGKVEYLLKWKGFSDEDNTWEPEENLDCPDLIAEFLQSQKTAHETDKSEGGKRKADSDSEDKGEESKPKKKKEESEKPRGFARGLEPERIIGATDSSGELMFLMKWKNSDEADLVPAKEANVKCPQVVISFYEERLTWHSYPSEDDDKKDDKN
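Compound inhibition of the preformed complex between 50 nM HP1-beta and 50 nM biotinylated H3K9me3 peptide was read by AlphaScreen. Buffer was PBS pH 7.4 with 0.01% Tween-20. Incubations ran 30 min at room temperature, with 10 ug/mL donor/acceptor beads.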
PI5P4Ka inh = inhibitors of human PI5P4K alpha; PI5P4Kalpha enzyme, ADP-Glo luminescence, 60 min; hits give low values; max response, %; 330,000 tested, 1.2% active; AID 652105; active means max response of -50% or lower; inconclusive means between -30% and -50%; inactive means -30% or higher; further: value at the top dose of about 77 µM; on the % scale 0 is the no-effect control and ±100 the full control effect
Target sequence (P48426 whole entry, looked up): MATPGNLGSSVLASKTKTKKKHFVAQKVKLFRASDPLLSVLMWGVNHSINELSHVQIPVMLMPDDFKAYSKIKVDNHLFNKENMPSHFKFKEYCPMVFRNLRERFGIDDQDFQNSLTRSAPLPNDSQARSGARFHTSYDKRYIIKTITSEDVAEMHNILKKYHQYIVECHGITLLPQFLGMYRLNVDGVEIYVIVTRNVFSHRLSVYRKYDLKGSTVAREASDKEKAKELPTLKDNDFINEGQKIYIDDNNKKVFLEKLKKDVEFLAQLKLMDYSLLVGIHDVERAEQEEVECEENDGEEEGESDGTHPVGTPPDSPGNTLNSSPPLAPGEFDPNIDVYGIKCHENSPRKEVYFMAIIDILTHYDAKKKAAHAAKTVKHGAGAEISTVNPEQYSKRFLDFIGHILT
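Reactions run in 0.038 M HEPES pH 7.4, 0.28 mM EGTA, 0.1% CHAPS and 5% DMSO, with PI5P4Kalpha, substrate, compound and 5 microM ATP final, one hour at room temperature. Readout is ADP-Glo luminescence.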
BAZ2B inh = BAZ2B (human) inhibition; Q9UIF8; AlphaScreen BAZ2B-H3K14Ac peptide displacement; Potency, µM (series often up to 114 µM), without a hit: top-dose activity change, negative = inhibition, hits mostly inhibitors; 360,000 tested, 4.4% active; AID 504333; further: potency means the concentration at half of the fitted maximal effect; on the % scale 0 is the no-effect control and ±100 the full control effect; nearly all actives have a fitted effect of over 60% in size
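AlphaScreen luminescence quantifies BAZ2B engagement of H3K14Ac peptide; the protein and biotinylated peptide are both at 50 nM final, buffer PBS pH 7.4 with 0.01% Tween-20, all steps at room temperature.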
JMJD2A Tudor inh = JMJD2A Tudor domain (human) inhibition | O75164 | AlphaScreen JMJD2A-Tudor / H3K4me3 peptide binding | Potency, µM (doses to about 114 µM), inactives show top-dose activity change, negative = inhibition, usual class: inhibitors | 390,000 tested, 4.4% active; further: potency means the concentration at half of the fitted maximal effect; on the % scale 0 is the no-effect control and ±100 the full control effect; nearly all actives have a fitted effect of over 50% in size
G9a inh = G9a (human) methyltransferase inhibition; 350,000 tested, 8.8% active; AID 504332; Potency, µM (series often up to 102 µM), for inactives: at the top dose activity, negative = inhibition, usual class: inhibitors; G9a H3K9 monomethylation, AlphaScreen, 2 h; Q96KQ7; further: potency means the concentration at half of the fitted maximal effect; on the % scale 0 is the no-effect control and ±100 the full control effect; nearly all actives have a fitted effect of over 75% in size
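Quantitative HTS format: methyltransferase activity on a biotin-tagged H3K9 peptide is measured by AlphaScreen, using a rabbit anti-monomethyl-H3K9 antibody with streptavidin donor and anti-IgG acceptor beads. Final levels are 20 nM enzyme, 500 nM peptide, 20 uM SAM; 2 h RT.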
Starred values were filed as active, the others as inactive; u = inconclusive; x = not tested or not shown; [ ] = remark or other dose. An excerpt weighted towards active compounds, which were near 11% of everything screened. Unless noted, the call rests on the fitted dose curve; in most records, active means well fitted inhibition curve with a large enough effect; inconclusive means small, poorly fitted or top-dose-only effect; inactive means no such curve, though single readings can be large or run the other way.

SMILES	L3MBTL1 block	HP1b chromo inh	PI5P4Ka inh	BAZ2B inh	JMJD2A Tudor inh	G9a inh
COc1ccc(-n2c(=S)[nH]c3cc(C(=O)NCCCN4CCOCC4)ccc3c2=O)cc1OC	x	34%	-8	u	22µM*	35µM*
COC(=O)N1CCC2(CCN(Cc3ccc(C#N)cc3)CC2)CC1	x	x	x	x	x	3%[12.7 µM]
CC1(C)CC(N2CCOCC2)=CC(=[N+]2CCOCC2)C1	10%	u	8	-15%	u	40µM*
CCn1cnc2cc(NCc3cccs3)ccc21	-11%	7%	-8	u	-32%	45µM*
CCN(CC)S(=O)(=O)c1ccc(NC2c3ccccc3C(=O)N2Cc2ccco2)cc1 (stereo not given)	-1%	-5%	3	-25%	-22%	u
COc1ccc(Cc2nnc(N)s2)cc1OC	0%	-20%	x	-1%	-16%	7.9µM*
CCOc1ccc(NCc2ccccc2OCc2cccc(F)c2)cc1	1%	3%	2	u	u	10µM*
Cc1cc2oc(C(=O)Nc3ccc(S(=O)(=O)N(C)Cc4ccccc4)cc3)cc(=O)c2cc1C	x	18%	x	4%	-8%	9%[59 µM]
CCNc1ncc2nc(CCc3ccccc3)c(=O)n(C)c2n1	x	x	x	x	x	-2%[12.7 µM]
Cc1cc(C)c(S(=O)(=O)Nc2cc(Cl)c3oc4c(c3c2)C(=O)CCC4)cc1C	x	39%	x	-4%	-8%	u
Cc1cc(C)c(C#N)c(SCC(=O)N2CCCCC2)n1	-7%	7%	-7	0%	u	14µM*
CCSc1nnc(NC(=O)CSc2nnc(CNC(=O)c3ccc(OC)cc3)o2)s1	2%	31%	2	7%	-1%	-17%[59 µM]
O=C(CSc1ccc(Cl)cc1)Nc1nnc(-c2cccc([N+](=O)[O-])c2)s1	3%	56%	2	-8%	-10%	40µM*
CCOC(=O)c1c(C)[nH]c(O)c1C=Nc1ccc(Cl)cc1	-4%	u	-4	-34%	-35%	50µM*
CCc1cc(C(=O)NNC(=S)NC(C)c2ccccc2)cs1 (stereo not given)	x	32%	x	-2%	-18%	80%[12.7 µM]
COc1ccc(C2NC(=O)N(C)C3=C2C(=O)N(c2ccccc2)C3)cc1 (stereo not given)	x	24%	x	u	-3%	-6%[59 µM]
O=C(NC(=S)NCc1ccco1)c1cccc(Cl)c1	x	x	x	u	x	71µM*
CCCC(C)C(=O)OCC(=O)Nc1ccc(Br)cc1 (stereo not given)	x	x	x	4%	x	32µM*
Cc1c(S(=O)(=O)N2CCc3ccccc3C2)c(=O)n(C)c(=O)n1C	-2%	22%	5	10%	1%	50µM*
Cc1ccc(C(=O)N/C(=C\c2ccco2)C(=O)NCCCn2ccnc2)cc1	u	20%	-2	7.9µM*	22µM*	-8%[59 µM]
CC(C)(C)OC(=O)N1CCC(c2c(C(=O)NC3CCCCC3)cnn2-c2cccc(F)c2)CC1	x	13%	x	7%[57.1 µM]	-15%	6%[59 µM]
COc1ccc(N2CC(NC(=O)Cc3cccs3)CC2=O)cc1OC (stereo not given)	x	24%	x	-36%	3%	10%[59 µM]
CCOc1ccc(-c2ccc(/C=C3/C(=N)N4C(C)=CSC4=NC3=O)o2)c([N+](=O)[O-])c1	-27%	-19%	-59*	u	u	u
Cc1oc(-c2ccccc2Cl)nc1CS(=O)(=O)CC(=O)NCc1ccc(F)cc1	x	34%	x	-5%	-6%	5%[59 µM]
Cc1cc2c(s1)c1c(C)nn(Cc3ccccc3F)c(=O)c1n2C	5%	x	x	6%	x	9%[12.7 µM]
SMILES	L3MBTL1 block	HP1b chromo inh	PI5P4Ka inh	BAZ2B inh	JMJD2A Tudor inh	G9a inh
COc1ccccc1NC(=S)NNC(=O)c1c(Cl)c(C)nn1C	-4%	20%	-1	-28%	-20%	25µM*
COc1ccc(CNC(=O)c2cnn(-c3ccccc3)c2-n2cccc2)cc1OC	x	51%	x	-17%	-20%	22%[59 µM]
COc1cc(-c2nnc(SCC(=O)N(C)C3CCCCC3)o2)cc(OC)c1OC	x	48%	x	2%	-11%	-6%[59 µM]
COc1ccccc1N1CCN(/N=C/c2ccc(C(=O)O)cc2)CC1	x	32%	-2	1%	-17%	-8%
CC(C)(C)c1ccc(NC(=O)c2ccccc2)c([N+](=O)[O-])c1	x	u	1	u	50µM*	u
N#Cc1c(-c2ccccc2)cc(-c2cccs2)nc1SCC(=O)O	x	4%	-2	-5%	-13%	8.9µM*
CCOc1ccc(S(=O)(=O)N2CCC(N3CCN(Cc4ccc(F)cc4)C(=O)C3=O)CC2)cc1	x	17%	x	4%	-11%	-1%[59 µM]
O=C(O)/C=C/C(=O)Nc1ccc(Cc2ccc(NC(=O)/C=C/C(=O)O)cc2)cc1	x	20%	u	-29%	-10%	45µM*
CCOc1ccc(NC(=O)c2c(NC(=O)c3ccccc3F)sc3c2CCC3)cc1	x	36%	x	3%	-11%	0%[59 µM]
COc1ccc2cc(C(=O)NCc3ccc4c(c3)CCN4C(=O)c3ccc(F)cc3)[nH]c2c1	x	19%	x	-17%	-21%	1%[59 µM]
O=C1/C(=C\c2ccco2)SC(=S)N1Cc1ccccc1	-26%	u	-16	11µM*	50µM*	25%[0.501 µM]
Cc1cccc(-n2c(N)cc(=O)[nH]c2=S)c1	3%	11%	-4	5%	-13%	50µM*
O=C(Nc1ccccc1)c1ccc(S(=O)(=O)N2CCCCC2)cc1	-3%	34%	-1	-1%	-16%	-1%[59 µM]
C#CCOCCOCCOCCNc1nc(N2CCN(C(=O)[C@H]([C@@H](C)CC)n3cc([C@@H](N)CC(C)C)nn3)CC2)nc(N2CCN(C(=O)[C@H](CCCCN)n3cc([C@@H](N)C(C)CC)nn3)CC2)n1 (stereo not given in full)	-12%	7%	-2	79µM*	79µM*	-11%[12.7 µM]
O=C(COCc1cc(-c2cccs2)on1)N1CCN(c2cccc(Cl)c2)CC1	x	27%	x	-8%	-18%	-21%[59 µM]
CCc1cnc2c(c1SCC(=O)c1ccc(Cl)cc1)c(=O)n(C)c(=O)n2C	x	31%	x	0%	-11%	u
CCOC(=O)C1(CCCc2ccccc2)CCN(Cc2ccn[nH]2)CC1	-9%	5%	0	-18%	-20%	50µM*
COc1ccc(C2=Nn3c(nnc3-c3ccc(OC)cc3OC)SC2)c(OC)c1	x	x	x	x	-25%	x
N#Cc1ccccc1OCC(O)CNCCNC(=O)Nc1ccccc1 (stereo not given)	x	x	x	x	x	37%[59 µM]
COC(=O)c1ccc2c(c1)N(CC(=O)Nc1ccc(C)cc1Cl)C(=O)c1ccccc1S2	x	12%[57 µM]	x	0%	-22%	2%[59 µM]
CCCOc1ccc(N/C=C/C(=O)c2ccc(OC)c(OC)c2)cc1	1%	14%	8	-10%	28µM*	x

Screening data (PubChem)
